This is an account of results in PubChem BioAssay.

A short description of test [1]: yeast TOR pathway RPL19A-GFP modulators, primary screen, cell-based, S. cerevisiae, multiplex flow cytometry (AID 1862; in the data active = percent of DMSO control GFP below about 86%;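 also: lower values mimic rapamycin by blocking the RPL19A rise seen in DMSO cells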). As to conditions: S. cerevisiae RPL19A-GFP strain, flow cytometry fluorescence, 3 h; at 10 µM; stronger effect = lower value. A general note: Flow cytometry measures light scatter and fluorescence of single cells or particles in a stream.
Test [2] can be described thus: modulators of MEP2-GFP levels in yeast, primary screen, S. cerevisiae, multiplex flow cytometry (AID 1867;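 active = GFP response, as percent of the DMSO control, above the screen-wide mean plus 3 SD, about 139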;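 also: median GFP channel fluorescence of barcode-gated MEP2-GFP cells measured by flow cytometry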). The note with it: S. cerevisiae MEP2-GFP strain, 3 h, at 10 µM, stronger effect = higher value, 100% means same as DMSO wells.
Test [3] in a line: modulators of CIT2-GFP expression in yeast, primary screen, S. cerevisiae, GFP fusion, multiplex flow cytometry (AID 1870;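 active = percent response above a set limit, the screen-wide mean plus 3 SD, cut at about 130% in these data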;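 also: barcoded CIT2-GFP strain pooled with four other GFP strains with rapamycin as positive control; median GFP fluorescence per well over plate mean of DMSO wells so 100% = DMSO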). The note with it: 3 h, at 10 µM, stronger effect = higher value.
Test [4] is described as follows: modulators of LAP4-GFP expression in yeast, primary screen, S. cerevisiae, multiplex flow cytometry (AID 1873;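 active = GFP signal, as percent of the solvent control, above the screen mean plus 3 SD, about 149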). The note with it: 3 h, at 10 µM, stronger effect = higher value.
The nature of test [5]: modulators of AGP1-GFP expression in yeast TOR pathway, primary screen, cell-based, multiplex flow cytometry, S. cerevisiae (AID 1887;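 active = GFP signal above the screen-wide mean plus 3 SD, that is over about 124.5% of the solvent control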;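 also: AGP1-GFP fusion strain of S. cerevisiae within a five-strain barcoded multiplex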). As to conditions: 3 h, at 10 µM, stronger effect = higher value.
A short description of test [6]: inhibitors of CD8+ T cell-vesicle binding, pilot screen, LFA-1/ICAM-1 modulator project, MLPCN validation set, flow cytometry (AID 2523;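 active = response below a set limit, under 55% cells CD8-positive and vesicle-bound, and CD8 cells' 90th-percentile brightness under 279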;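 as to vesicle binding response: mean PE anti-B7-1 fluorescence of CD8+ cells relative to row control; 100% = QL9-loaded vesicles with DMSO vehicle in the same plate row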). As to conditions: 2C mouse CD8+ T cells, at 7 µM, stronger effect = lower value; double positive events: measured here: CD8+/vesicle+ event percentage.
Test [7] has as its target Integrin beta-1 (Homo sapiens) + Integrin alpha-4 (Homo sapiens) (UniProt P13612+P05556). As to the kind of experiment: inhibition of HUTS-21 binding to VLA-4, pilot screen, VLA-4 allosteric modulator project, U937 cells, HUTS-21 mAb, flow cytometry, validation set (AID 2674;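 active = inhibition above 50%, about 3 SD of the validation set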;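 also: antibody binding induced by the VLA-4 ligand LDV present at three times its Kd; 0% = LDV ligand with antibody and no compound and 100% = antibody without LDV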). As to conditions: HUTS-21 LIBS mAb binding, at 6.7 µM, stronger effect = higher value, binding induced by LDV ligand.

The nature of test [8]: superoxide lowering in aged yeast cells, pilot screen, validation compound set (AID 2706;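 active = superoxide response below 65% of plate, a cut near 3 SD across the whole screen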;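 also: yeast exposed to compound for one week at 30 degrees C before staining; 100% = mean of all compound wells on the same plate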). The note with it: S. cerevisiae aging, superoxide DHE fluorescence; at 10 µM; stronger effect = lower value.
The target of test [9] is Beta-adrenergic receptor kinase 1 (Homo sapiens) (UniProt P25098). In words: GRK2 binders displacing RNA aptamer, biochemical, validation, human GRK2, bead flow cytometry (AID 488806;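 active = aptamer binding inhibition above 30%, about 3 SD of noise from non-fluorescent compounds; inactive = inhibition at or below 30%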). The note with it: bead-bound GRK2, FAM-aptamer displacement, at 10 µM, stronger effect = higher value.
Beta-adrenergic receptor kinase 1 (Homo sapiens), sequence (P25098 whole entry, looked up): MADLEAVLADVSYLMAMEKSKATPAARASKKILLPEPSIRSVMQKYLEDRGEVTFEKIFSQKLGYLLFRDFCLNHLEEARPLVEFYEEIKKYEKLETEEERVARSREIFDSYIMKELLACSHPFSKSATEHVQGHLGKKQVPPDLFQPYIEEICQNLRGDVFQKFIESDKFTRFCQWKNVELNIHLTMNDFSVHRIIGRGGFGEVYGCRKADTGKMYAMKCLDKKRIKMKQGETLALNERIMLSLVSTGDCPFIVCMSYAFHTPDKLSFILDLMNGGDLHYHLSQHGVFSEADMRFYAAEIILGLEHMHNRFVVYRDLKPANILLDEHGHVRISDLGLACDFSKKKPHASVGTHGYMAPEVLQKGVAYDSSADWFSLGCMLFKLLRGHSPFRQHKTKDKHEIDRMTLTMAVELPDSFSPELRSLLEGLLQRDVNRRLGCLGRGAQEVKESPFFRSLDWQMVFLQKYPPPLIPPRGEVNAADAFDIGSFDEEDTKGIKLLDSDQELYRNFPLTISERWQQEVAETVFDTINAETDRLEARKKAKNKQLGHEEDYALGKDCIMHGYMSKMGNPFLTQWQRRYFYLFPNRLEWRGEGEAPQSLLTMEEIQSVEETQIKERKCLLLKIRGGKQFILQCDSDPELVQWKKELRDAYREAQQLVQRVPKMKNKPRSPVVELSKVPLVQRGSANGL
Test [10] has as its target Beta-2 adrenergic receptor (Homo sapiens) (UniProt P07550). In words: beta2AR agonists driving receptor internalization, pilot screen, cell-based, FAP fluorogen, flow cytometry, validation set (AID 504459;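 active = percent response above 42, roughly 3 SD of non-fluorescent test compounds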;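 also: agonist-driven loss of surface beta2AR via internalization measured by FAP dye flow cytometry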). As to conditions: Am2.2-beta2AR cells, FAP surface receptor flow cytometry; at 10 µM; stronger effect = higher value.
The target in test [11] is AP-2 complex subunit beta (Homo sapiens) (UniProt P63010). In words: inhibitors of arrestin peptide binding to AP2, pilot screen, biochemical, validation set, GST-AP2 beads, flow cytometry (AID 504541;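 active = inhibition above 54%, about 3 SD of non-fluorescent compounds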;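 also: AP2 carries R879A mutation and is captured from E. coli lysate; bead-bound FITC arrestin peptide fluorescence measuring arrestin peptide binding to AP2; 0% = DMSO wells and 100% = excess unlabeled arrestin peptide control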). The note with it: FITC arrestin peptide, at 10 µM, stronger effect = higher value, AP2 beta2 appendage fragment, R879A mutant.
AP-2 complex subunit beta (Homo sapiens), sequence (P63010 whole entry, looked up, the tested form may be a part, one chain of several): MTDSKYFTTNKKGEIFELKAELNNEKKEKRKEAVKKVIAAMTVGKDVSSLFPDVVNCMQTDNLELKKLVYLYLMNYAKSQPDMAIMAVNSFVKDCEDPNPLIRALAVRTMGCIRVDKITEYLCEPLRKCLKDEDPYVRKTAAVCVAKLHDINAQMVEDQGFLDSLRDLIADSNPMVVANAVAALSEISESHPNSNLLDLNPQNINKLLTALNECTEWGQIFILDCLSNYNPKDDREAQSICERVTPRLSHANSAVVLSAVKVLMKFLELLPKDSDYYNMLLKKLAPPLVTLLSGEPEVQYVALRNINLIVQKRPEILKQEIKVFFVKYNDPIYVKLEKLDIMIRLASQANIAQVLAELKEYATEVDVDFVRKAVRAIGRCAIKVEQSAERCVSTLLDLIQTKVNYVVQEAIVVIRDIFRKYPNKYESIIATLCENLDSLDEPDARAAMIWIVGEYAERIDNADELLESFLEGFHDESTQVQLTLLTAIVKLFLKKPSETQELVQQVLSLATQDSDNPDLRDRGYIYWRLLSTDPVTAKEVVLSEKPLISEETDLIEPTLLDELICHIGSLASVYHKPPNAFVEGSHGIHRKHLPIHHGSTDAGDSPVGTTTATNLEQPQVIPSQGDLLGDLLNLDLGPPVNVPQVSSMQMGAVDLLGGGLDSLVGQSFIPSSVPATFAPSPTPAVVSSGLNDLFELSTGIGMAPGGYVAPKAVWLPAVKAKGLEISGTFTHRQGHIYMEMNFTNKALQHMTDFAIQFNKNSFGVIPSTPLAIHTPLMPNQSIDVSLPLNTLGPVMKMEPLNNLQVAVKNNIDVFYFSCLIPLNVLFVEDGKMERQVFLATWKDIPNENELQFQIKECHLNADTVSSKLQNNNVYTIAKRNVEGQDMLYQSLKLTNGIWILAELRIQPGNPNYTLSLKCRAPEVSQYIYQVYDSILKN
The nature of test [12]: yeast V-ATPase proton transport modulators, S. cerevisiae, pHLuorin, HTS validation (AID 504600; in the data active = response above about 15%;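 also: plate controls were DMSO for no effect and reference compound for full effect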). As to conditions: S. cerevisiae pHLuorin cytosolic pH, at 10 µM, stronger effect = higher value.
Test [13] concerns anti-desmoglein-3 scFv antibody binding to human DSG3. In words: inhibitors of anti-DSG3 scFv binding to DSG3, pilot screen, biochemical, validation compound set, bead-based, flow cytometry (AID 588368;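 active = binding below the plate cutoff, the plate median minus 3 SD, with a reading above zero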;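 also: signal is the median channel fluorescence of bead-bound GFP antibody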). As to conditions: Protein G beads, DSG3-Fc, scFv-GFP binding, at 10 µM, stronger effect = lower value.
Test [14] can be described thus: inhibitors of fungal efflux pumps CDR1, CDR2, MDR1, pilot screen, validation compound set, multiplex, phenotypic (AID 588506).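 Also: Nile Red retained in cells so higher fluorescence means more efflux inhibition; 0 = negative control wells and 1 = enniatin B 25 µM full block.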 The note with it: S. cerevisiae pump-expressing triplex, Nile Red efflux flow cytometry; at 10 µM; stronger effect = higher value; the pumps come from Candida albicans.
Test [15] concerns the target ATP-binding cassette sub-family B member 6 (Homo sapiens) (UniProt Q9NP58). In words: ABCB6 transporter inhibitors, pilot screen, K562-ABCB6 cells, flow cytometry, validation set (AID 588550;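 active = inhibition above the screen-wide mean plus 3 SD, about 51%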;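 also: 0% = DMSO wells and 100% = benzethonium chloride 70 µM positive control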). As to conditions: K562-ABCB6 porphyrin accumulation, 1 h, at 10 µM, stronger effect = higher value.
Test [16] is described as follows: promoters of myeloid differentiation in arrested cells, primary screen, cell-based, GFP/MAC1 double positive, flow cytometry, validation set (AID 588685;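 active = differentiation response of at least 50%, scaled between solvent and reference control, from cells with both markers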;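 also: compound exposure lasts four days before antibody staining and flow analysis; 0% = DMSO wells and 100% = 5 µM fulvestrant positive control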). As to conditions: ER-HoxA9 marrow cells, stronger effect = higher value, normalized: vehicle 0, fulvestrant 100.

As usually defined, the inhibition is the relative decrease from the control value, in per cent.

Inconclusive results are not listed. Calls of active or inactive are those of the source.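 The calls were made as follows, unless noted: active = efflux inhibition above 0.42, the validation set average plus 4 SD; inconclusive = no clear call, values can overlap the other calls; inactive = the rest.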

ATP-binding cassette sub-family B member 6 (Homo sapiens), sequence (Q9NP58 whole entry, looked up): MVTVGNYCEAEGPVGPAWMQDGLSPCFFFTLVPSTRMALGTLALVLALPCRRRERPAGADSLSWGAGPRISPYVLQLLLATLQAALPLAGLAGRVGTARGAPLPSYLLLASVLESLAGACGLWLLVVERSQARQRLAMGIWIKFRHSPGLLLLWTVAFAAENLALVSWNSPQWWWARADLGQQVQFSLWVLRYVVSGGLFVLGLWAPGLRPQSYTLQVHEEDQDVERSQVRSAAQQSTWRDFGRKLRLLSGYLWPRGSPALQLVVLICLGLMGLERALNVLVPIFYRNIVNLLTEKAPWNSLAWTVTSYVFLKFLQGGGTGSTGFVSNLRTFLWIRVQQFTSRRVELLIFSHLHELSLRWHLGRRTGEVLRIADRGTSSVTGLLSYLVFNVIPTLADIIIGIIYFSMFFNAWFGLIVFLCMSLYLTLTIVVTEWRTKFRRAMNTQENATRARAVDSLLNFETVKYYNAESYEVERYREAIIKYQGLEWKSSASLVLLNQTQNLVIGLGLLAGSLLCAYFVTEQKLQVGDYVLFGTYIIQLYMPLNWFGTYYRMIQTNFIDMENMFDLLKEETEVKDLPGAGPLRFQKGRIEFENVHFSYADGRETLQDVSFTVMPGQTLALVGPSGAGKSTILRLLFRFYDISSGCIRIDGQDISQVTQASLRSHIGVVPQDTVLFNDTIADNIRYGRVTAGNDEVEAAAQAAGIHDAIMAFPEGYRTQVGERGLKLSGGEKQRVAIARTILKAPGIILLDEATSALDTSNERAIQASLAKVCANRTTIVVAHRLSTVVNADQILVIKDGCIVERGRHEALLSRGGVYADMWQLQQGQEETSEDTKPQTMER
Integrin beta-1 (Homo sapiens) + Integrin alpha-4 (Homo sapiens), sequence (P05556 whole entry, looked up): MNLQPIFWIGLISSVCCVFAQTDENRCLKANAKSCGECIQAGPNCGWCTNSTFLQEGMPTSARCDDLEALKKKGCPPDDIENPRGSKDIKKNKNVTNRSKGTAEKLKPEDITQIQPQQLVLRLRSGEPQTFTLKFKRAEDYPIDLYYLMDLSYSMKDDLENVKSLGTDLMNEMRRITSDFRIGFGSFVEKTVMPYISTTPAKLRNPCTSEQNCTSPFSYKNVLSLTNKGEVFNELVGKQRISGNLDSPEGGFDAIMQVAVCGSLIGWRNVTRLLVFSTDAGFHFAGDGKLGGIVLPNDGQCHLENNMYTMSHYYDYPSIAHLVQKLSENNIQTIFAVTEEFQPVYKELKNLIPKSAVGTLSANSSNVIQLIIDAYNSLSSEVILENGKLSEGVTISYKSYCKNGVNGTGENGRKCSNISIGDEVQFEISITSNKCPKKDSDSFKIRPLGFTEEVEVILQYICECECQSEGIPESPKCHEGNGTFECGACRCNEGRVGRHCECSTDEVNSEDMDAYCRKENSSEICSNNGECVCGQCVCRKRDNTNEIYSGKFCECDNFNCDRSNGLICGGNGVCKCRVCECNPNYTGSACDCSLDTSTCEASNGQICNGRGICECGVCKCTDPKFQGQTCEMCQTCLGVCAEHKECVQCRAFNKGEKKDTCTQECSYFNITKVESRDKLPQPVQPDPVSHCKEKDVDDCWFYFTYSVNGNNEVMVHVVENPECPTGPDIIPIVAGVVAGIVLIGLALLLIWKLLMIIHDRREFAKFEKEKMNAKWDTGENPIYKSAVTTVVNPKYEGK
Integrin beta-1 (Homo sapiens) + Integrin alpha-4 (Homo sapiens), sequence (P13612 whole entry, looked up): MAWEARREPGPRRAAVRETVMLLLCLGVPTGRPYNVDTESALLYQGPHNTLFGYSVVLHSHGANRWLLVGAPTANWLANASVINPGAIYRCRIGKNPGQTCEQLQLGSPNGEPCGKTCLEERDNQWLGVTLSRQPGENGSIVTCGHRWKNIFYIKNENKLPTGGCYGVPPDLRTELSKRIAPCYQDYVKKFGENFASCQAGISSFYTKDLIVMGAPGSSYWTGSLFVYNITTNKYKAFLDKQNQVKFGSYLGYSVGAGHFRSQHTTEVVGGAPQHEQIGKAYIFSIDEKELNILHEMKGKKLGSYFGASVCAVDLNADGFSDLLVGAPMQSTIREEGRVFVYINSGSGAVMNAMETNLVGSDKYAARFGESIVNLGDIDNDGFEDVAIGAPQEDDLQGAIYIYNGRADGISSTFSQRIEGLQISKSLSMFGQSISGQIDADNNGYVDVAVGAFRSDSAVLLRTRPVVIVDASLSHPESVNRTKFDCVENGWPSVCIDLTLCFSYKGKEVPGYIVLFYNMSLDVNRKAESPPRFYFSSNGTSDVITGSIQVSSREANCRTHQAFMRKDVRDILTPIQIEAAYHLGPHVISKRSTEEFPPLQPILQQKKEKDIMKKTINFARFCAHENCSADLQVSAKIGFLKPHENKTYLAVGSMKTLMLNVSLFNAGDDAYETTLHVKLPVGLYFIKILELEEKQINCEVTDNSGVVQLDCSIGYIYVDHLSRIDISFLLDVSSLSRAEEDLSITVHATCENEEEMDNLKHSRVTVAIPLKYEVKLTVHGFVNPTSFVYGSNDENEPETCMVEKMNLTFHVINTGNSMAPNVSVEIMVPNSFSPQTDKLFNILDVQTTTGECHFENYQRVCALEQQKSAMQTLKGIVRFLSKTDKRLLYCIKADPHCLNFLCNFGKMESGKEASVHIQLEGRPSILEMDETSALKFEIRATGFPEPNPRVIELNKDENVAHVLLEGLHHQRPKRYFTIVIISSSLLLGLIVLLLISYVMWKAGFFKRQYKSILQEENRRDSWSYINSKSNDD
Beta-2 adrenergic receptor (Homo sapiens), sequence (P07550 whole entry, looked up): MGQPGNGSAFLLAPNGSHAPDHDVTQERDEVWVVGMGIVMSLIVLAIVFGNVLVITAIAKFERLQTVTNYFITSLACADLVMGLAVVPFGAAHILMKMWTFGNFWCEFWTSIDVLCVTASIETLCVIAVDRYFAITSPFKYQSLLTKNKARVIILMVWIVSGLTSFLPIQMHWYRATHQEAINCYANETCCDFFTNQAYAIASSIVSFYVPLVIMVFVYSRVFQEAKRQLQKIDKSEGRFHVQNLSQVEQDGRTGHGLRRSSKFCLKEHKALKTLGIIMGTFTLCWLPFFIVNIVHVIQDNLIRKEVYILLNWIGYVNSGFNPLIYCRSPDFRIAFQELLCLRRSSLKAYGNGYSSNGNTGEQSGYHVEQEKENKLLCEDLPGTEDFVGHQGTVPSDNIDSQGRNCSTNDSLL

Take `S=C(NCCOCCOCCNC(=S)Nc1ccccc1)Nc1ccccc1`: the percent of DMSO control GFP in test [1] is 98.6% (inactive). For the same molecule, the GFP response vs DMSO in test [2] was 103% (inactive); in test [4], 108% (inactive). Also, the percent response of DMSO control in test [3] was 86.3% (inactive). Also, the GFP response, % of DMSO in test [5] is 97.4% (inactive). The molecule also yielded a double positive events in test [6] of 64.8%. Also, the vesicle binding response in test [6] is 250% (inactive). For the same molecule, the inhibition in test [7] is -22.3% (inactive); in test [11], -17% (inactive); in test [15] it was 4% (inactive). Also, the superoxide response (% of plate) in [8] is 134% (inactive). In addition, the aptamer binding inhibition in test [9] is 3% (inactive). Also, the response in [10] was 2.38% (inactive); in [12] it was 6.24% (inactive). Moreover, the binding (% of control) in test [13] is 99.9% (inactive). The efflux inhibition (fraction of control) in [14] was 0.55 (active). For the same molecule, the differentiation response in test [16] is 5.6% (inactive).

In the case of `Fc1ccc(C(c2ccc(F)cc2)N2CCN(C/C=C/c3ccccc3)CC2)cc1`, the percent of DMSO control GFP in test [1] was 94.6% (inactive). The GFP response vs DMSO in test [2] is 131% (inactive); in test [4], 80.9% (inactive). The percent response of DMSO control in test [3] was 104% (inactive). Moreover, the GFP response, % of DMSO in test [5] was 97% (inactive). The double positive events in [6] is 56.3%. The vesicle binding response in test [6] was 215% (inactive). Besides, the inhibition in [7] was -1.3% (inactive); in [11], 2.83% (inactive); in test [15], 1% (inactive). Besides, in [8], the superoxide response (% of plate) is 108% (inactive). For the same molecule, the aptamer binding inhibition in test [9] is 4% (inactive). For the same molecule, the values for the response in test [10] and in test [12] were 6.79% (inactive) and -0.13% (inactive), respectively. Besides, in test [13], the binding (% of control) was 110% (inactive). In test [14], the efflux inhibition (fraction of control) is -0.02 (inactive). In addition, the differentiation response in [16] is 4.09% (inactive).

For the molecule `CC(C)COC(=O)C1C(=O)CC(C)(O)C(C(=O)OCC(C)C)C1c1cccnc1` (stereo not drawn), the percent of DMSO control GFP in test [1] is 90.4% (inactive). In addition, the results for the GFP response vs DMSO in [2] and in [4] were 118% (inactive) and 74.3% (inactive), respectively. Further, the percent response of DMSO control in [3] is 102% (inactive). For the same molecule, the GFP response, % of DMSO in test [5] was 88.4% (inactive). Also, the double positive events in [6] was 59.8%. The vesicle binding response in [6] is 203% (inactive). Besides, the figures for the inhibition in test [7], in test [11] and in test [15] were 8.4% (inactive), 2.38% (inactive) and 18% (inactive), respectively. Further, the superoxide response (% of plate) in test [8] is 113% (inactive). Besides, the aptamer binding inhibition in test [9] was 2% (inactive). In addition, the response was -11.2% (inactive) in [10] and 2.35% (inactive) in test [12]. Besides, the binding (% of control) in test [13] was 102% (inactive). Moreover, the efflux inhibition (fraction of control) in test [14] was -0.06 (inactive). Also, the differentiation response in [16] is -3.28% (inactive).

For the molecule `Cc1ccc([N+](=O)[O-])cc1NC1OC(CO)C(O)C1O` (stereo not drawn), the percent of DMSO control GFP in test [1] was 102% (inactive). Also, the GFP response vs DMSO is 105% (inactive) in test [2] and 120% (inactive) in test [4]. Also, the percent response of DMSO control in [3] is 104% (inactive). In addition, the GFP response, % of DMSO in test [5] was 109% (inactive). Moreover, in test [6], the double positive events is 56.8%. Further, in test [6], the vesicle binding response is 186% (inactive). The inhibition in [7] is -16.4% (inactive); in [11] it was 7.17% (inactive); in [15], 3% (inactive). The superoxide response (% of plate) in [8] is 108% (inactive). Further, in test [9], the aptamer binding inhibition is 4% (inactive). Further, the values for the response in test [10] and in test [12] were -23% (inactive) and 2.59% (inactive), respectively. Moreover, in [13], the binding (% of control) was 103% (inactive). In addition, the efflux inhibition (fraction of control) in test [14] was -0.04 (inactive). In addition, the differentiation response in test [16] is 2.89% (inactive).
